# From PubChem BioAssay
# Values without a mark were called inactive. How the calls were made is not given here.
# Target: Pantothenate synthetase (Mycobacterium tuberculosis (strain ATCC 25618 / H37Rv)) (UniProt P9WIL5)
# Assay: Recombinant Mtb pantothenate synthetase (PanC) inhibitors, coupled enzyme, confirmatory (AID 375);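 further: 0% = full reaction with vehicle and 100% = no enzyme background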
# Conditions: coupled enzyme assay; at 10 µM, hits give high values
# Sequence of Pantothenate synthetase (Mycobacterium tuberculosis (strain ATCC 25618 / H37Rv)) (P9WIL5 whole entry, looked up): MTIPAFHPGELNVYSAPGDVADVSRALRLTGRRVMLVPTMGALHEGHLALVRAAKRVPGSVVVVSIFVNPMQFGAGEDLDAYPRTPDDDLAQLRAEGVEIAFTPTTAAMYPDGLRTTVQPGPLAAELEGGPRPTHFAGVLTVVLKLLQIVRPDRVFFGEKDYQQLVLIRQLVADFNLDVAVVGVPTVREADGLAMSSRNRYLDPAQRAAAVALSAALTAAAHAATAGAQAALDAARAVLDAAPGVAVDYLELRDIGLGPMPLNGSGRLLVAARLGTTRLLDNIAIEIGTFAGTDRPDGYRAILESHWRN
row,SMILES,inhibition [%]
1,CC1CCCN(c2ccc(C(=O)NCc3cccs3)cn2)C1 (stereo not given),1
2,CCSc1nc2ccccc2n1CC(N)=O,4
3,c1ccc(-c2ccccc2OCCn2cncn2)cc1,5
4,CCCn1c(=O)[nH]c(=O)c2[nH]cnc21,0
5,CCOc1ccc(N(CC(=O)Nc2ccc(C)c(C)c2)S(=O)(=O)c2c(C)noc2C)cc1,0
6,COc1ccc(NC(=O)CN(c2cc(C)cc(C)c2)S(=O)(=O)c2c(C)noc2C)cc1OC,0
7,CCCc1[nH]nc2c1C(c1cccc(OC(=O)c3ccco3)c1)C(C#N)=C(N)O2 (stereo not given),1
8,Cc1cccc(NC(=O)c2ccc(S(=O)(=O)N(C)C)cc2)n1,0
9,CCOC(=O)c1sc(NC(=O)c2c(C)nn(Cc3ccccc3)c2C)cc1C,0
10,Cc1ccccc1CN1CCN(C(=O)c2cccc(F)c2)CC1,0
11,CCCC(=O)Nc1cc(C)c2c(=O)oc3ccccc3c2n1,2
12,CC1CCC(NC(=O)Cn2ncc3ccccc32)CC1 (stereo not given),0
13,CC(Oc1ccc(Cl)cc1Cl)c1nc(-c2ccc(NC(=O)c3cccnc3)cc2)no1 (stereo not given),3
14,CCCN(CCC)C(=O)CSc1nc2ccccc2c(=O)n1C1CCCC1,7
15,CCN(CC)CCNC(=O)c1ccc(N)cc1,0
16,COc1ccc(OC)c(C2=Nn3c(nnc3C3CCCCC3)SC2)c1,0
17,COc1ccc(C)cc1-n1nnnc1SCC(=O)NC(=O)NCc1ccco1,11
18,COc1ccc(C2CC(=O)C3=C(C2)Nc2ccccc2N(C(=O)C2CC2)C3c2cccnc2)cc1OC (stereo not given),8
19,C=CCn1c(Cc2csc(N)n2)nnc1SCC(=O)OCC,1
20,N#Cc1nc(-c2cccs2)oc1NCc1ccc(Cl)cc1,0

row,SMILES,inhibition [%]
1,CCOC(=O)c1ccc(Oc2cc(C)nc(SC)n2)cc1,0
2,Cc1ccc(S(=O)(=O)N2CCN(C(=O)CSC3CCCC3)CC2)c(C)c1,0
3,CC1CCCCC1NC(=O)COc1ccc(-n2cnnn2)cc1 (stereo not given),0
4,COC(=O)c1cc(OC)c(OC)cc1NC(=O)c1ccc(Br)o1,0
5,Cc1c(C(=O)O)sc2ncn(C)c(=O)c12,0
6,CCNC(=O)C1CC(=O)N(Cc2ccc3c(c2)OCO3)C(=Nc2ccc(F)cc2)S1 (stereo not given),0
7,CCCN1CCN(CCCNC(=O)C2CCCN(c3nc4ccc(OCC)cc4s3)C2)CC1 (stereo not given),1
8,O/N=C/c1ccc(OCC(O)COc2ccc(/C=N/O)cc2)cc1,0
9,O=C1c2ccccc2C(Nc2ccc(F)cc2F)N1CCN1CCOCC1 (stereo not given),0
10,Cc1ccc(S(=O)(=O)C2(C(=O)Nc3cccnc3)CC2)cc1,1
11,c1ccc2c(Cn3ccnc3)c[nH]c2c1,0
12,NC1=NC(c2ccc(Br)cc2)n2c(nc3ccccc32)N1 (stereo not given),0
13,ON1C2CCCCC2N(O)C1c1c(F)c(F)c(F)c(F)c1F (stereo not given),7
14,Clc1ccc(Cc2nn3c(-c4ccncc4)nnc3s2)cc1,0
15,COc1cccc(Cn2c(-c3nonc3N)nc3ccccc32)c1,0
16,Cc1cccc(NC(=O)CCN2CCN(C/C=C/c3ccccc3)CC2)c1,0
17,Cc1cc(C(=O)Nc2c(C)n(C)n(-c3ccccc3)c2=O)c(C)o1,0
18,COc1ccc(C(=O)CSc2nnc(-c3ccc(C)cc3)o2)cc1,1
19,Cc1ccc(C2c3sc(=O)[nH]c3SC3C(=O)NC(=O)C32)cc1 (stereo not given),0
20,Cc1ccc(NC2=NCC(=O)N2c2ccc3c(c2)OCCO3)c(C)c1,7
